Laboratory results taken from PubChem BioAssay.
Unmarked numbers belong to inactive results. For some assays here: Results with a measured potency or affinity are listed apart. Activity calls are given as the source filed them. Unless noted, the rule behind the calls is not given here.

Experiments:
[1] = antimalarial activity against Dd2 strain (AID 2302;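 active = growth inhibition above 50% at the single 2 µM test dose, taken to imply half-maximal potency below 2 µM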;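 note: 0% = DMSO untreated growth and 100% = chloroquine plus artemisinin killed control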); settings: P. falciparum Dd2 in RBCs, LDH growth readout, 72 h; at 2 µM; active compounds read high
[2] = human hepatoma cell viability loss – ATP luminescence, cytotoxicity control for P. falciparum antimalarial project, primary screen (AID 2303;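 active = inhibition above 50%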;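 note: 0% = DMSO wells and 100% = digitonin-killed cells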); settings: HepG2 viability, 24-48 h, at 10 µM, active compounds read high
[3] = target: L-lactate dehydrogenase (Plasmodium falciparum (isolate CDC / Honduras)) (UniProt Q27743); experiment: PfLDH activity inhibition – cell lysate, 3D7 strain, counter-screen for P. falciparum growth inhibition project (AID 2304);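 note: 0% = vehicle and 100% = reference inhibitor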; settings: P. falciparum 3D7 crude extract, LDH APAD/NBT absorbance; at 2 µM; active compounds read high
[4] = inhibition of 3D7 malaria parasite growth – strain 3D7 (AID 2306);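 note: 0% = DMSO wells and 100% = chloroquine plus artemisinin control wells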; settings: P. falciparum 3D7 erythrocytic growth, LDH absorbance, 72 h; at 2 µM; active compounds read high
[5] = target: Calcium-dependent protein kinase 1 (Plasmodium falciparum (isolate 3D7)) (UniProt P62344); experiment: PfCDPK1 kinase inhibitors, biochemical, TCAMS library (AID 1159585; cut-off not given, nearly all actives have IC50 up to about 0.98 µM;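 note: inhibitors leave more ATP so luminescence rises with inhibition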); settings: recombinant PfCDPK1, Kinase-Glo ATP depletion luminescence
[6] = target: Plasmodium falciparum protein kinase 6 (PK6, PF3D7_1337100) (UniProt Q8IDW1); experiment: PfPK6 kinase inhibitors, biochemical, TCAMS library (AID 1159586); settings: recombinant PfPK6, Kinase-Glo ATP depletion luminescence
[7] = target: Protein kinase 7 (PK7), Plasmodium falciparum 3D7 (PF3D7_0213400) (UniProt Q7YTF7); experiment: inhibition of Plasmodium PK7 catalytic activity – biochemical, TCAMS antimalarial set, Kinase-Glo luminescence (AID 1159587); settings: recombinant PfPK7, Kinase-Glo ATP depletion luminescence
[8] = target: Calcium-dependent protein kinase 4 (Plasmodium falciparum (isolate 3D7)) (UniProt Q8IBS5); experiment: PfCDPK4 kinase inhibitors, biochemical, TCAMS library (AID 1159588; cut-off not given, nearly all actives have IC50 up to about 0.91 µM); settings: recombinant PfCDPK4, Kinase-Glo ATP depletion luminescence
Sequence of Calcium-dependent protein kinase 4 (Plasmodium falciparum (isolate 3D7)) (Q8IBS5 whole entry, looked up): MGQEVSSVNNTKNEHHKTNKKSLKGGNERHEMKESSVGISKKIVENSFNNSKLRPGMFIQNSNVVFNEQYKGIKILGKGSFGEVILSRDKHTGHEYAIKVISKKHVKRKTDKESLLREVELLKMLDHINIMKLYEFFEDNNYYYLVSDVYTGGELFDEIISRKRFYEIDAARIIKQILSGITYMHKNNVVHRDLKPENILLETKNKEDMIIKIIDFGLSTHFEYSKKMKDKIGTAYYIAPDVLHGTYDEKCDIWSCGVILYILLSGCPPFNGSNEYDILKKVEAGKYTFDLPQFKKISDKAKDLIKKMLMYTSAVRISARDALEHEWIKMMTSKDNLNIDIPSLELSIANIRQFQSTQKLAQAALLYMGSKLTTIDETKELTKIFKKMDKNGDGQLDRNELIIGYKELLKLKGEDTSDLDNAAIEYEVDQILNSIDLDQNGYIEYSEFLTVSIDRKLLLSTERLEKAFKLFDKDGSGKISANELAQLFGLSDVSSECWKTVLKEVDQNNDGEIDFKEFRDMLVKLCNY

Sequence of Calcium-dependent protein kinase 1 (Plasmodium falciparum (isolate 3D7)) (P62344 whole entry, looked up): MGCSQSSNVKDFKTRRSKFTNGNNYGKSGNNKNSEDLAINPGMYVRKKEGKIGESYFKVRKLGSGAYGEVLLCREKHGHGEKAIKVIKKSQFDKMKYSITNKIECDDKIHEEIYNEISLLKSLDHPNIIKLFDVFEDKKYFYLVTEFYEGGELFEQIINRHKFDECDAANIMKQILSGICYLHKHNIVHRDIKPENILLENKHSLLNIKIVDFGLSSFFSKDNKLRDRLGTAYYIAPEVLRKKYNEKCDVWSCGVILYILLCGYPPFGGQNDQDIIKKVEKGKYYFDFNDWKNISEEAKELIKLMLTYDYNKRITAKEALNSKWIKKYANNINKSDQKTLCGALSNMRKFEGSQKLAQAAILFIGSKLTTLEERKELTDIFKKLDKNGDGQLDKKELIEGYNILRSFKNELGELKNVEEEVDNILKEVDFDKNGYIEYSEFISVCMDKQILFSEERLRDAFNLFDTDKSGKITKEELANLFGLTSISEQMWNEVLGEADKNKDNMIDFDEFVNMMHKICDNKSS
Sequence of Protein kinase 7 (PK7), Plasmodium falciparum 3D7 (PF3D7_0213400) (Q7YTF7 1-343): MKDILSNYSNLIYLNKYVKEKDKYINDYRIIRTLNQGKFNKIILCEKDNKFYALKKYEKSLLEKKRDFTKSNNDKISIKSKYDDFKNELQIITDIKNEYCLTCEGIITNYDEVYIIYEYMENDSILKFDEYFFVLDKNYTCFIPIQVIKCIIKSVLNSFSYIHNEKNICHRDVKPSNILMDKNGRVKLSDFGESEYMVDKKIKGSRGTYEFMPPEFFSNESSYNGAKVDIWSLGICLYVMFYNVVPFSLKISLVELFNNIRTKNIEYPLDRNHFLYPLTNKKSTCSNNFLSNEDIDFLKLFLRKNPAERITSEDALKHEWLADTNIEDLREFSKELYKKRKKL
Sequence of Plasmodium falciparum protein kinase 6 (PK6, PF3D7_1337100) (Q8IDW1 1-305): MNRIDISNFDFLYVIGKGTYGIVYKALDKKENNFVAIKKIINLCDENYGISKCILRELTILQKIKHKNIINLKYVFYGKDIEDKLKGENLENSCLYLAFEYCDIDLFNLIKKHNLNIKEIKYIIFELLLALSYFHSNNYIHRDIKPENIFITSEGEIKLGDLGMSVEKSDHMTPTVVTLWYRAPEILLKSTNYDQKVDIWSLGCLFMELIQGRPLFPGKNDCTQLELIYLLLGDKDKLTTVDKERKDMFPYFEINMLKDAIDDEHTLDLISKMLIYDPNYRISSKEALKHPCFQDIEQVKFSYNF
Sequence of L-lactate dehydrogenase (Plasmodium falciparum (isolate CDC / Honduras)) (Q27743 whole entry, looked up): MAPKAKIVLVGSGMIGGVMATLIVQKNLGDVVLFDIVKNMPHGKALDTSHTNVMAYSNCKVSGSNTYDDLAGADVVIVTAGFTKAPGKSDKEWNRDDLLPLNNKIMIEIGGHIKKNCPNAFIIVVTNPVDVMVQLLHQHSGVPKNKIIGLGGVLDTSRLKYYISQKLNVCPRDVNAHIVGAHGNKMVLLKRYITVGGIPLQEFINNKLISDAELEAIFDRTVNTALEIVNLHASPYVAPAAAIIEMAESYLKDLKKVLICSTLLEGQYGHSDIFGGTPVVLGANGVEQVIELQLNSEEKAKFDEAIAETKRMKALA

| Compound | growth inhibition [1] | inhibition [2] | inhibition [3] | growth inhibition [4] | outcome [5] | outcome [6] | outcome [7] | outcome [8] |
| --- | --- | --- | --- | --- | --- | --- | --- | --- |
| CCN(CCCN1CCCCC1)c1cc(C)nc(Nc2cccc3c2CCCC3)n1 | 46% | 60% (active) | -3% | 92% (active) | inactive | inactive | inactive | inactive |
| O=C(Nc1cccc(F)c1)NC1CCN(c2ccnc3cc(Cl)ccc23)C1 (stereo not given) | 64% (active) | 13% | -1% | 101% (active) | inactive | inactive | inactive | inactive |
| N#Cc1cccc(C(O)CN(Cc2ccccc2)Cc2ccccc2)c1 (stereo not given) | 100% (active) | 12% | 1% | 101% (active) | inactive | inactive | inactive | inactive |
| CS(=O)(=O)c1ccc(OCCCN(Cc2ccccc2C(F)(F)F)c2ccc(C#N)c(C(F)(F)F)c2)cc1 | 76% (active) | 4% | -5% | 94% (active) | inactive | inactive | inactive | inactive |
| CCCCCCNCc1c(O)ccc2c(CNCCCCCC)c(O)ccc12 | 100% (active) | 22% | -1% | 102% (active) | inactive | inactive | inactive | inactive |
| CN1CCN(c2ccc(-c3cccc(NC(=O)c4cccc([N+](=O)[O-])c4)c3)nn2)CC1 | 35% | 21% | -1% | 99% (active) | inactive | inactive | inactive | inactive |
| O=C(Nc1ccc(C(=O)OCC2CCCCC2)cc1)N[C@@H](Cc1ccc(O)cc1)C(=O)NC1CCN(Cc2ccc(O)cc2)C1 (stereo not given in full) | -4% | 6% | -1% | 91% (active) | inactive | inactive | inactive | inactive |
| NC(=O)c1cc2nc(NC3CCC3)nc(Nc3cccc4[nH]ncc34)c2[nH]1 | 62% (active) | 9% | 4% | 100% (active) | inactive | inactive | inactive | inactive |
| NC(=NCc1ccc(Cl)c(Cl)c1)NC(=NCCCCCCN=C(NC(N)=NCc1ccc(Cl)c(Cl)c1)N1CCCCC1)N1CCCCC1 | 99% (active) | 6% | -5% | 100% (active) | inactive | inactive | inactive | inactive |
| Cn1c(NC(=O)C2CCC(CNC(=O)c3ccc(O)c(-c4ccc(Cl)c(Cl)c4)c3)CC2)nc2ccccc21 (stereo not given) | 100% (active) | 40% | 1% | 99% (active) | inactive | inactive | inactive | inactive |
| Cc1cc(C)c2[nH]cc(C(=O)O)c(=O)c2c1 | 60% (active) | -1% | -6% | 93% (active) | inactive | inactive | inactive | inactive |
| N=c1n(CCN2CCCC2)c2ccccc2n1CC(O)c1ccc(Cl)c(Cl)c1 (stereo not given) | 6% | 36% | 5% | 100% (active) | inactive | inactive | inactive | inactive |
| COc1ccc2nccc(NN=Cc3cccc(Cl)c3)c2c1 | 99% (active) | 1% | 3% | 100% (active) | inactive | inactive | inactive | inactive |
| CCOc1ccc(NC(=O)c2ccc(CN3CCCN(Cc4cccc(O)c4)CC3)cc2)cc1 | 9% | 44% | 0% | 85% (active) | inactive | inactive | inactive | inactive |
| NS(=O)(=O)c1ccc(CNc2ccc3ncc(-c4ccc(Cl)cc4)n3n2)cc1 | 99% (active) | 26% | -4% | 96% (active) | inactive | inactive | inactive | inactive |
| CC1(C)OC[C@]2(C)[C@@H](CC[C@]3(C)C4=CC(=O)CCC4CC[C@@H]23)O1 (stereo not given in full) | 95% (active) | -2% | 1% | 97% (active) | inactive | inactive | inactive | inactive |
| CCn1ncc2c(NC3CCOCC3)c(CNC(=O)c3ccnn3C)c(C)nc21 | 98% (active) | -11% | -2% | 98% (active) | inactive | inactive | inactive | inactive |
| Cc1cccc2[nH]c(-c3cccc(-c4ccc(NC(=O)Nc5ccc(F)c(F)c5F)cc4)c3)nc12 | 100% (active) | 61% (active) | -4% | 101% (active) | inactive | inactive | inactive | inactive |
| Cc1ccc(CNC(=O)[C@H](CC(C)C)Nc2cc(C)nc(NCc3ccccc3C)n2)cc1 | 35% | 3% | 1% | 87% (active) | inactive | inactive | inactive | inactive |
| CC1CCN(C(=O)CSc2nc(-c3ccc(C(C)C)cc3)no2)CC1 | 84% (active) | -1% | 2% | 98% (active) | inactive | inactive | inactive | inactive |

| Compound | growth inhibition [1] | inhibition [2] | inhibition [3] | growth inhibition [4] | outcome [5] | outcome [6] | outcome [7] | outcome [8] |
| --- | --- | --- | --- | --- | --- | --- | --- | --- |
| Cc1ccc(Cn2ncc(N3C[C@@H](C)N[C@@H](C)C3)c(Cl)c2=O)cc1NC(=O)Nc1ccc(-c2ccccc2)cc1 | 29% | 51% (active) | -2% | 100% (active) | inactive | inactive | inactive | inactive |
| CC(=O)Nc1nc(C(=O)Nc2ccc(-c3cccc(-c4nc5ccc(C(F)(F)F)cc5[nH]4)c3)cc2)cs1 | 97% (active) | 79% (active) | -2% | 101% (active) | inactive | inactive | inactive | inactive |
| Cc1nc(C)c(CC(=O)Nc2cccc(-c3cccc(-c4nc5ccc(C(F)(F)F)cc5[nH]4)c3)c2)s1 | 30% | 49% | -4% | 95% (active) | inactive | inactive | inactive | inactive |
| FC(F)(F)c1ccc2c(C=Cc3ccncc3)c[nH]c2c1 | 76% (active) | -12% | -2% | 98% (active) | inactive | inactive | inactive | inactive |
| Cc1cccn2c(=O)c3cc(C(=O)NCCc4ccccc4)c(=N)n(CCCOC(C)C)c3nc12 | 40% | 19% | -3% | 101% (active) | inactive | inactive | inactive | inactive |
| O=C(NCc1ccc(C(=O)NCc2cccc3ccccc23)cc1)c1ccc(O)c(-c2ccc(Cl)c(Cl)c2)c1 | 31% | -10% | -2% | 100% (active) | inactive | inactive | inactive | inactive |
| COC(=O)C1=C(C)NC2=C(C(=O)CC(c3ccc(OC)c(OC)c3)C2)C1c1cccc(O)c1 (stereo not given) | 69% (active) | 2% | 5% | 99% (active) | inactive | inactive | inactive | inactive |
| Nc1ncc(-c2ccc3ncccc3c2)c(N)n1 | -1% | 55% (active) | 2% | 97% (active) | inactive | inactive | inactive | inactive |
| COc1ccc2nccc(N3CCC(CCNCc4ccc5c(n4)NC(=O)CS5)CC3)c2n1 | 75% (active) | 32% | -1% | 102% (active) | inactive | inactive | inactive | inactive |
| Cc1nn(C2CCS(=O)(=O)C2)c(C)c1C1Nc2ccccc2C(=O)N1Cc1ccc2c(c1)OCO2 (stereo not given) | 93% (active) | 7% | 2% | 98% (active) | inactive | inactive | inactive | inactive |
| COc1ccc(F)cc1-c1ccccc1CNC(=O)c1cnn(-c2ccc([N+](=O)[O-])cc2)c1C(F)(F)F | 75% (active) | -3% | -4% | 89% (active) | inactive | inactive | inactive | inactive |
| COc1ccc2nc3cc(Cl)ccc3c(Nc3ccc(O)c(CN4CC5CCC(CC5)C4)c3)c2c1 | 100% (active) | 17% | 3% | 102% (active) | inactive | inactive | inactive | inactive |
| CC(C)(C)CCN1CCC(NC(=O)c2ccc(-c3cccc(C(F)(F)F)c3)s2)CC1 | 88% (active) | 95% (active) | -2% | 93% (active) | inactive | inactive | inactive | inactive |
| CCCCCCN=C(N)c1ccc(OCCCCCOc2ccc(C(N)=NCCCCCC)cc2)cc1 | 98% (active) | 55% (active) | -8% | 97% (active) | inactive | inactive | inactive | inactive |
| O=C(/C=C/c1ccc2ccccc2c1)NCC1(c2ccc(-c3ccccc3)cc2)CCOCC1 | 34% | 9% | 0% | 95% (active) | inactive | inactive | inactive | inactive |
| O=c1cc(NCCCNCc2ccc(Cl)c(Cl)c2)[nH]c2cc(F)cc(F)c12 | 94% (active) | 11% | 0% | 102% (active) | inactive | inactive | inactive | inactive |
| Cc1cc(Oc2cc(NC(=O)c3sc4ncn(Cc5ccccc5F)c(=O)c4c3C)cc([N+](=O)[O-])c2)ccc1Cl | 24% | 2% | 3% | 94% (active) | inactive | inactive | inactive | inactive |
| NC1=NC(c2ccccc2)(c2ccccc2)C(=O)N1CCCCc1ccccn1 | 56% (active) | 10% | -4% | 94% (active) | inactive | inactive | inactive | inactive |
| CCNc1c2ccc(Cl)cc2nc2ccc(OC)cc12 | 100% (active) | 16% | 0% | 99% (active) | inactive | inactive | inactive | inactive |
| O=c1ccc2ccc(F)c3c2n1CC3CN1CCC(NCc2ccc(-c3cccc(Cl)c3)nc2)CC1 (stereo not given) | 33% | 16% | 3% | 96% (active) | inactive | inactive | inactive | inactive |
